Compound activity as filed in PubChem BioAssay.
The sample as a whole holds a higher share of hits than the screen did.
ST2 inh – inhibitors of human ST2 (IL1RL1) binding to IL-33, primary screen, biochemical, AlphaLISA; Interleukin-1 receptor-like 1 (Homo sapiens), Q01638; AlphaLISA ST2-Fc/biotin-IL-33 interaction, 1 h; inhibition, % for hits at 17 µM; 78,000 tested, 2.3% active; AID 1259354, 2018; in the data active means inhibition above about 30%
Target sequence (Q01638 whole entry, looked up): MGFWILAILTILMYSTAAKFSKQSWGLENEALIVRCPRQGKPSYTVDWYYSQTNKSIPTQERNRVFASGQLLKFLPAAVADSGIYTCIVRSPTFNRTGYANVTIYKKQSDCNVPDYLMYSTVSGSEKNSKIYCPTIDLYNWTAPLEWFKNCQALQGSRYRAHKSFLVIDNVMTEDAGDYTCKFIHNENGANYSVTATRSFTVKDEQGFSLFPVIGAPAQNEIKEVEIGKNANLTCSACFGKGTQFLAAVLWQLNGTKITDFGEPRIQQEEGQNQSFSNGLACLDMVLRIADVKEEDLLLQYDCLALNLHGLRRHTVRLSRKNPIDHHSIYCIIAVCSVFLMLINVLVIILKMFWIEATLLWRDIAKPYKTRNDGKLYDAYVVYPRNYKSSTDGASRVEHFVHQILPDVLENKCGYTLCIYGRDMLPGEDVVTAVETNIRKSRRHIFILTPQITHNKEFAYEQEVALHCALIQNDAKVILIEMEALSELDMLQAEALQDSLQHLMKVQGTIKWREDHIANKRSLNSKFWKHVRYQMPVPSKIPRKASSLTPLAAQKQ
An asterisk follows results filed as active; i = inactive; ! = repeats disagree.

SMILES	ST2 inh
CCOc1ccccc1/C=C1/SC(=O)NC1=O	i
COc1ccc(C(=O)N[C@H]2C[C@@H](c3nc(-c4ccc(OC(F)(F)F)cc4)no3)N(C)C2)cc1	i
CCOC(=O)N1CCC(NC(=O)C2CC23CCN(C(=O)c2cc4ccccc4n2C)CC3)CC1 (configuration not stated)	i
Cc1ccc(C(=O)c2ccccc2C(=O)O)c(C)c1	i
COc1ccc2nc3sc(C(=O)Nc4ccc(F)cc4F)cc3cc2c1	i
Cc1[nH]nc2c1C(c1c(F)cccc1F)C(C#N)=C(N)O2 (configuration not stated)	32.0%*
COc1ccccc1-c1nc2sc3c(c2c(=O)[nH]1)CCCC3	i
Cc1ccsc1S(=O)(=O)N1CCCC(O)(CN(C)C)CC1 (configuration not stated)	i
OCC1CCCN1Cc1cccc(Cl)c1 (configuration not stated)	i
O=C(CSc1nc2c(c(=O)n1-c1ccc(F)cc1)SCC2)NCc1ccc(F)cc1	i
Cc1ccc(C)n1-c1ccc(C(=O)O)c(C(=O)O)c1	88.0%*
COc1ccc(OC)c(-c2cc(C(=O)Nc3sc4c(c3C#N)CCC4)no2)c1	i
Cc1ccc(S(=O)(=O)Nc2cccc(Cl)c2)cc1	i
N#Cc1c(NC(=O)c2cc(-c3ccc4c(c3)OCO4)on2)sc2c1CCC2	i
CN(C)c1ccc(CN2C[C@H](O)C[C@H]2c2nc(-c3ccccn3)no2)cc1	i
CCCN(CCC)S(=O)(=O)c1ccc2c(c1)CCN2C(=O)C1CC1	i
COc1ccc(C2C(C(=O)Nc3ccc(F)c(Cl)c3)CC(=O)N2c2ccc(OC)cc2)cc1 (configuration not stated)	i
Cc1cc([N+](=O)[O-])ccc1NC(NC(=O)c1cccs1)C(=O)c1ccccc1 (configuration not stated)	35.0%*
O=C1Nc2ccccc2/C1=C\c1c(Cl)cccc1Cl	i
CC1CN(C(=O)Cn2cnc3c2c(=O)n(C)c(=O)n3C)CC(C)O1 (configuration not stated)	95.0%*
CCOC1=NC2Nc3ccccc3N(CC)C2C1c1ccc([N+](=O)[O-])cc1 (configuration not stated)	i
COc1ccc(C2c3[nH]c4ccccc4c3CCN2C(=O)c2noc3c2CCCC3)cc1C (configuration not stated)	i
Cc1ccc(-n2c(SCC(=O)Nc3nccs3)nc3c(c2=O)SCC3)cc1	i
Cc1ccc(/C=c2\sc3nnc(-c4ccccc4Cl)n3c2=O)o1	37.0%*
COc1ccc2cc3cc(C(=O)N4CCCC(C)C4)oc3nc2c1 (configuration not stated)	i
SMILES	ST2 inh
Cc1ccc(-n2c(SCC(=O)NCCc3ccccc3)nc3c(c2=O)SCC3)cc1	31.0%*
N#C/C(=C\c1ccc([N+](=O)[O-])cc1)c1nc(-c2ccc3c(c2)OCO3)cs1	i
CCc1nnc(NC(=O)c2ncn[nH]2)s1	i
COC(=O)c1c(NC(=O)C(C)Oc2ccc(F)cc2)sc(C)c1C (configuration not stated)	i
COc1ccccc1C(=O)N/C(=C\c1ccc2c(c1)OCO2)C(=O)NCC(=O)O	i
Cc1ccccc1OCC1CCCN(CCC(F)(F)F)C1 (configuration not stated)	i
CCOc1ccc(NC(=O)Cc2ccc(F)cc2)cc1	i
O/N=C\c1c(O)c(Br)cc2oc3c(c12)CCCC3	38.0%*
Brc1ccc(-c2cc3ccccn3c2)cc1	34.0%*
COc1ccc(OC)c(NS(=O)(=O)c2ccc(NS(=O)(=O)c3ccc(C)cc3)cc2)c1	i
O=C(O)COc1ccc(NC(=O)C2CCCCC2)cc1	i
Cc1cc(C)n(CC(C)NCc2nc(Cc3ccccc3F)no2)n1 (configuration not stated)	i
Cc1ccc2c(c1[N+](=O)[O-])C(=O)c1ccccc1C2=O	i
CCN1CCN(S(=O)(=O)c2cccc3nonc23)CC1	i
CCN1CCN(C(=O)c2cn(CC)c(=O)c3cc(OC)c(OC)cc23)CC1	i
Cc1ccc(S(=O)(=O)Nc2ccccn2)cc1C	i
CN(C)C1CCCN(C(=O)CCCc2ccc(Cl)cc2)CC1 (configuration not stated)	i
Cc1cnc(N2C[C@H]3OC(=O)N(CCCN4CCOCC4)[C@H]3C2)nc1N	i
Cc1ccc(-c2csc(NC(=O)c3cc(=O)c4ccccc4o3)n2)c(C)c1	i
N#C/C(=C\c1ccccc1[N+](=O)[O-])c1nc(-c2ccc(Cl)cc2)cs1	31.0%*
O=C(Nc1cnc2n1CCCC2)c1cccc2cnccc12	i
CC12CC[C@H](C(=O)N(CC(O)CN3CCCCC3)C1=O)C2(C)C (some centres not stated)	i
CCc1nc2oc(C(=O)c3ccc(Cl)cc3)c(N)c2c2c1COC(C)(C)C2	i
O=c1oc2ccccc2cc1-c1nc(-c2cccs2)cs1	51.0%*
CC1=C(C(=O)NCc2nc(-c3ccccc3)cs2)C(C)NC(=O)N1 (configuration not stated)	i
SMILES	ST2 inh
O=c1cc(CO)oc(C(Nc2ccccn2)c2ccc3c(c2)OCO3)c1O (configuration not stated)	i
CC(=O)NC1=NC(=O)/C(=C/c2ccc(-c3cccc(Cl)c3)o2)S1	i
COc1ccc(C=C2C(=O)OC3(CCCCC3)OC2=O)cc1O	i
O=C(CCCN1C(=O)S/C(=C\C=C\c2ccccc2)C1=O)Nc1ccc(C(=O)O)cc1	32.0%*
O=C1Nc2ccc(Br)cc2C(=O)N2CCN(C(=O)c3cccc(F)c3)C[C@H]12	37.0%*
COc1cccc(Nc2cc(C)nc3ccc(Cl)cc23)c1	i
CN(Cc1cnccn1)C(=O)CC1C(=O)NCCN1Cc1ccc(F)cc1Cl (configuration not stated)	i
COCCNC(=O)[C@@H](C)[C@@H]1CC[C@@]2(C)CC[C@H](NC(=O)C3CC3)[C@@H](C)[C@@H]2[C@H]1O	i
O=C(c1ccc(Cl)cc1OC1CCN(CC2CC=CCC2)CC1)N1CCCCC1 (configuration not stated)	i
COc1ccc(CCN(C)C2CCCN(C(=O)/C=C/c3cnc[nH]3)C2)cc1OC (configuration not stated)	i
CC(C)c1ccc(Nc2c(-c3ccco3)nc3ccccn23)cc1	i
COc1ccc2nc3oc(C(=O)Nc4cc(Cl)ccc4OC)cc3cc2c1	i
NC(=O)CCc1c[nH]c2ccccc12	i
O=C(Nc1ccccc1)c1cc2ccccc2oc1=Nc1cccc(F)c1	i
C[C@@]12CC[C@@H](C[C@@H]1N)C2	41.0%*
O=[N+]([O-])c1ccc(NS(=O)(=O)c2ccc(Br)cc2)cc1	i
N#C/C(=C\c1ccccc1[N+](=O)[O-])c1nc(-c2ccccc2)cs1	50.0%*
COc1ccc(-c2cc(C(=O)Nc3sc4c(c3C#N)CCC4)no2)cc1	i
O=C(c1ccc(S(=O)(=O)N2CCCC2)cc1)N1CCN=C1SCc1ccc(Cl)cc1	i
Cc1ccccc1Cn1c(NCCO)nc2c1c(=O)n(C)c(=O)n2C	i
COc1ccccc1/C=C(\C#N)c1nc(-c2cccc([N+](=O)[O-])c2)cs1	i
CCOC(=O)c1c(C)n(-c2ccc(OC)cc2)c2cc(Br)c(OC)cc12	i
CCCC12CN3CC(CCC)(CN(C1)C3c1ccc(C)cc1)C2=O (configuration not stated)	i
COCC(=O)Nc1ccc(-c2noc([C@@H]3CCCN3)n2)cn1	i
CN1CC2(CCN(C(=O)CCn3cnc4ccccc4c3=O)C2)OC1=O (configuration not stated)	i
SMILES	ST2 inh
O=C1S/C(=C\c2ccccc2F)C(=O)N1CNc1cccc(F)c1	i
COc1ccc(/C=C(/C#N)c2nc(-c3cccs3)cs2)cc1OC	49.0%*
O=C(CNS(=O)(=O)c1ccc(Br)s1)NCc1cccnc1	i
COc1ccc(OCC(=O)Nc2ccc(C)c(OCc3cc(=O)n4ccc(C)cc4n3)c2)cc1	i
CCOc1ccccc1NC(=O)c1cc2cc3ccc(OC)cc3nc2o1	i
Nc1nonc1-n1nnc(C(=O)O)c1-c1ccccc1	i
O=C(c1ccccc1)c1ccc(/C=C/c2ccccn2)cc1	55.0%*
